In PubChem BioAssay (Tox21):
Where “and” joins values, the source holds several entries; their conditions need not be identical. Equal entries are not always repeated. Results filed as inconclusive are left out. Where a call stands in place of a potency, no number is given. A structure can be active in one record and inactive in another. Calls of active or inactive are those of the source. Unless noted, calls come from the whole dose curve; as a rule, active = well fitted curve in the direction sought with a large enough effect in the repeat runs; inconclusive = weak or mixed curves; inactive = no such curve, though single readings can be large; an effect the other way counts as inactive or inconclusive.

Experiments:
[1] = qHTS assay for small molecule agonists of the p53 signaling pathway (AID 651631; calls by dose curve; note: nearly all actives have a fitted effect of over 15% in size; note: potency is the fitted concentration of half-maximal effect)
How it was run: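 HCT-116 cells carrying a beta-lactamase reporter under p53 response elements were dosed with compound for 16 h at 37 °C. LiveBLAzer B/G FRET substrate was then added for 2 h at room temperature, and fluorescence intensity was read to detect pathway agonism.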

[2] = qHTS assay for small molecules that induce genotoxicity in human embryonic kidney cells expressing luciferase-tagged ATAD5 (AID 651632); note: nearly all actives have a fitted effect of over 15% in size; note: potency is the fitted concentration of half-maximal effect
How it was run: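 Luminescence read-out: after 16 hr compound exposure at 37C, ATAD5-luciferase HEK293T cells received Amplite, 30 min RT, then CCD imaging. A rise in signal marks genotoxic stress.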

[3] = qHTS assay for small molecule agonists of the p53 signaling pathway - cell viability (AID 651633; calls by dose curve; note: nearly all actives have a fitted effect of over 30% in size; note: potency is the fitted concentration of half-maximal effect)
How it was run: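 p53RE-bla cells, seeded at 4,000 per well and rested 5 h at 37 C/5% CO2, received compounds in DMSO for 16 h at 37 C. CellTiter-Glo was then added, and luminescence was read after 30 min at room temperature to gauge cytotoxicity.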

[4] = qHTS assay for small molecules that induce genotoxicity in human embryonic kidney cells expressing luciferase-tagged ATAD5 - cell viability (AID 651634; calls by dose curve; note: nearly all actives have a fitted effect of over 25% in size; note: potency is the fitted concentration of half-maximal effect)
How it was run: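 HEK293T ATAD5-luc cells, 2,000/well; compound 15.5 hr, 37C/5% CO2; CellTiter-Fluor 30 min, 37C; fluorescence read.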

[5] = qHTS assay for small molecule disruptors of the mitochondrial membrane potential - cell viability (AID 720634; calls by dose curve; note: nearly all actives have a fitted effect of over 20% in size; note: potency is the fitted concentration of half-maximal effect)
How it was run: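 Luminescence from CellTiter-Glo (ATP content) gave viability in HepG2 cells, read in the same wells as the MMP dye assay after 1 hr compound exposure at 37 C.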

[6] = qHTS assay for small molecule disruptors of the mitochondrial membrane potential (AID 720635); note: potency is the fitted concentration of half-maximal effect
How it was run: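 HepG2 cells (2,000/well) attached overnight at 37C, then took compound for 1 hr at 37C, 5% CO2. Mito-MPS dye was added for 30 min; fluorescence was read at 490/535 nm (monomers) and 540/590 nm (aggregates).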

[7] = qHTS assay to test for compound auto fluorescence at 590 nm (red) in HepG2 cells (AID 720674)
How it was run: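 Rose Bengal sodium served as the red fluorophore standard. HepG2 monolayers (overnight attachment, MEM with 10% FBS) were exposed to test compounds for 1 hr at 37 C and read at Ex 540/Em 590 nm.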

[8] = qHTS assay to test for compound auto fluorescence at 535 nm (green) in HepG2 cells (AID 720675)
[9] = qHTS assay to test for compound auto fluorescence at 460 nm (blue) in HEK293 cells (AID 720678)
How it was run: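 Measured: blue fluorescence (Ex 405/Em 460 nm) of compound-treated HEK293 cells, incubated overnight at 37C with 5% CO2 and scaled to triamterene equivalents.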

[10] = qHTS assay to test for compound auto fluorescence at 590 nm (red) in HEK293 cells (AID 720679)
How it was run: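 Using HEK293 cells at 2,000 per well, the screen added 23 nL of each compound after cell attachment and incubated overnight (37C, 5% CO2). The plate reader then captured red-label fluorescence, Ex/Em 540/590nm.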

SMILES	Potency [1]	Potency [2]	Potency [3]	Potency [4]	Potency [5]	Potency [6]	outcome [7]	Potency [8]	Potency [9]	outcome [10]	fluorescence, relative to Rose Bengal [7]	fluorescence, % of fluorescein control [8]	fluorescence, % of triamterene [9]
NC(N)=NC(=O)Cc1c(Cl)cccc1Cl	inactive	inactive	inactive	inactive	inactive	inactive	inactive	inactive	inactive	inactive			
CCc1ccc(C(c2ccc(CC)cc2)C(Cl)Cl)cc1	inactive	inactive	inactive	inactive	inactive	49.3 µM (active) and 27.3 µM (active)	inactive	inactive	inactive	inactive			
CC(C)(O)CCC(C)(C)O	inactive	inactive	inactive	inactive	inactive	inactive	inactive	inactive	inactive	inactive			
C/C=C/c1ccc(OCC)c(O)c1	inactive	inactive	inactive	inactive	inactive	48.6 µM (active)	inactive	inactive	inactive	inactive			
CC1COC(=O)O1 (stereo unspecified)	inactive	inactive	inactive	inactive	inactive	inactive	inactive	inactive	inactive				
O=C(O)c1cc(Cl)cc(Cl)c1	inactive	inactive	inactive	inactive	inactive	inactive	inactive	inactive	inactive	inactive			
O=S(=O)(O)c1ccc2nc(-c3ccccc3)[nH]c2c1	inactive	inactive	9.44 µM (active) and 26 µM (active)	inactive	9.44 µM (active) and 26 µM (active)	inactive	inactive	inactive	inactive				
NCCCCCC(=O)O	inactive	inactive	inactive	inactive	inactive	inactive					-0.673% [at 18.6 µM] (inactive)	0.0481% [at 18.6 µM] (inactive)	0.0733% [at 18.6 µM] (inactive)
[Cl][In]([Cl])[Cl]	inactive and 61.1 µM (active)	inactive	inactive	inactive	inactive	inactive	inactive	inactive	inactive	inactive			
CC(=O)OCCOCCOCCOC(C)=O	inactive	inactive	inactive	inactive	inactive	inactive	inactive	inactive	inactive	inactive			
CCCNC(C)C(=O)Nc1ccccc1C (stereo unspecified)	inactive	inactive	inactive	inactive	inactive	inactive	inactive	inactive	inactive	inactive			
C=C(C)C1CC=C(C)C(OC(C)=O)C1 (stereo unspecified)	inactive	inactive	inactive	inactive	inactive	inactive	inactive	inactive	inactive				
c1cnc2cc3c(cc2n1)C1CNCC3C1	inactive	inactive	inactive	inactive	inactive	inactive	inactive	inactive					
Cc1cccc2n[nH]nc12	inactive	inactive	inactive	inactive	inactive	inactive	inactive	inactive	inactive				
COC(c1ccccc1)(c1ccccc1)[C@H](Oc1nc(C)cc(C)n1)C(=O)O	inactive	inactive	inactive	inactive	inactive	inactive	inactive	inactive	inactive	inactive			
CC(=O)OCC1=C(C(=O)O)N2C(=O)[C@@H](NC(=O)Cc3cccs3)[C@H]2SC1	inactive	inactive	inactive	inactive	inactive	inactive	inactive	inactive	inactive				
CC(C)C(=O)c1c(C(C)C)nn2ccccc12	inactive	inactive	inactive	inactive	inactive	inactive	inactive	inactive	inactive	inactive			
CCN1CCCC1CNC(=O)c1cc(S(=O)(=O)CC)c(N)cc1OC (stereo unspecified)	inactive	inactive	inactive	inactive	inactive	inactive	inactive	inactive	inactive	inactive			
Cc1occc(=O)c1OC(=O)C(C)C	inactive	inactive	inactive	inactive	inactive	inactive	inactive	inactive	inactive				
CCn1cc(C(=O)O)c(=O)c2cc(F)c(N3CCNC(C)C3)c(F)c21 (stereo unspecified)	inactive	inactive	inactive	inactive	inactive	inactive	inactive	inactive	inactive				
Cc1cc(C(C)(C)C)c(O)c(C(C)(C)C)c1	inactive	inactive	inactive	inactive	inactive	48.7 µM (active) and 24.3 µM (active)	inactive	inactive	inactive	inactive			

SMILES	Potency [1]	Potency [2]	Potency [3]	Potency [4]	Potency [5]	Potency [6]	outcome [7]	Potency [8]	Potency [9]	outcome [10]	fluorescence, relative to Rose Bengal [7]	fluorescence, % of fluorescein control [8]	fluorescence, % of triamterene [9]
O=c1n(CC2CO2)c(=O)n(CC2CO2)c(=O)n1CC1CO1 (stereo unspecified)	13.3 µM (active) and 8.58 µM (active) and 8.63 µM (active)	23.7 µM (active) and 24.2 µM (active) and 54.5 µM (active)	inactive	inactive	inactive	inactive	inactive	inactive	inactive	inactive			
c1ccc2n[nH]nc2c1	inactive	inactive	inactive	inactive	inactive	inactive	inactive	inactive	inactive	inactive			
CNC1(C)C2CCC(C2)C1(C)C (stereo unspecified)	inactive	inactive	inactive	inactive	inactive	inactive	inactive	inactive	inactive				
Cc1cccc([N+](=O)[O-])c1C(=O)O	inactive	inactive	inactive	inactive	inactive	inactive	inactive	inactive	inactive	inactive			
COC(=O)[C@H]1[C@H]2C[C@@H]3c4[nH]c5cc(OC)ccc5c4CCN3C[C@H]2C[C@@H](OC(=O)c2cc(OC)c(OC)c(OC)c2)[C@@H]1OC	inactive	inactive	inactive	inactive	inactive	48.5 µM (active)	inactive	inactive	inactive				
Nc1cc(Cl)c(-c2cc(Cl)c(N)cc2Cl)cc1Cl	68.5 µM (active) and 68.6 µM (active)	13.7 µM (active)	61.1 µM (active) and 54.5 µM (active)	30.6 µM (active)	48.5 µM (active) and 54.5 µM (active)	9.68 µM (active) and 13.7 µM (active)	inactive	inactive	inactive				
O=C(O)CP(=O)(O)O	inactive	inactive	inactive	inactive	inactive	inactive	inactive	inactive	inactive				
CCOC(=O)C(C)C(C)=O (stereo unspecified)	inactive	inactive	inactive	inactive	inactive	inactive	inactive	inactive	inactive	inactive			
CCOc1ccccc1C(N)=O	inactive	inactive	inactive	inactive	inactive	inactive	inactive	inactive	inactive	inactive			
C[N+]1([O-])CCOCC1	inactive	inactive	inactive	inactive	inactive	inactive	inactive	inactive	inactive				
C=CC(=O)OCCCCCCCC	inactive	inactive	inactive	inactive	inactive	inactive	inactive	inactive	inactive				
CO[Si](OC)(OC)c1ccccc1	inactive	inactive	inactive	inactive	inactive	inactive	inactive	inactive	inactive	inactive			
NC(N)=Nc1nc(CSCC/C(N)=N/S(N)(=O)=O)cs1	inactive	inactive	inactive	inactive	inactive	inactive	inactive	inactive	inactive	inactive			
Nc1nc2ccccc2[nH]1	inactive	inactive	inactive	inactive	inactive	inactive	inactive	inactive	inactive	inactive			
CC(C)(C)NCC(O)c1cc(O)cc(O)c1 (stereo unspecified)	inactive	inactive	inactive	inactive	inactive	inactive	inactive	inactive	inactive				
Nc1cc(S(=O)(=O)O)cc2cc(S(=O)(=O)O)cc(O)c12	inactive	inactive	inactive	inactive	inactive	inactive	inactive	inactive		inactive			
CC1COc2c(N3CCN(C)CC3)c(F)cc3c(=O)c(C(=O)O)cn1c23 (stereo unspecified)	inactive	inactive	inactive	inactive			inactive	inactive					
Cc1cccc(O)c1C	inactive	inactive	inactive	inactive	inactive	inactive	inactive	inactive		inactive			
COC(=O)c1cccc(C(=O)OC)c1	inactive	inactive	inactive	inactive	inactive	inactive	inactive	inactive	inactive	inactive			
CC(C)(C)c1ccccc1	inactive	inactive	inactive	inactive	inactive		inactive	inactive	inactive	inactive			
